Screening results: PubChem BioAssay, The Scripps Research Institute Molecular Screening Center
Only some compounds are listed: those with a hit (about 2.3% of all), similar ones and a draw of the others.
CHO-K1 Ca antag – counter-screen for M1 antagonists: effect in parental CHO-K1 cells; AID 602250; inhibition, % at 3 µM; hit rate 0.6% among 360,000; ATP-induced calcium, Fluo-8 fluorescence;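 active = inhibition above a per-plate cutoff, the plate's mean sample inhibition plus 3 SD, cut at about 24% in these data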;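 note: 0% = DMSO plus EC80 ATP and 100% = DMSO alone without ATP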
M1 antag – human M1 muscarinic receptor antagonists, primary screen, CHO-K1 cells, Fluo-8 calcium fluorescence, 1536-well | Muscarinic acetylcholine receptor M1 (Homo sapiens), P11229 | CHO-K1 hM1, ACh EC80 antagonist | inhibition, % at 3 µM | hit rate 1.3% among 360,000 | AID 588852, 2011;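 active = percent inhibition above its own plate's cutoff, namely the mean of that plate's compound wells plus 3 SD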;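 note: peak over basal fluorescence ratio during 140 s after agonist addition; 0% = ACh EC80 plus DMSO and 100% = DMSO alone without agonist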
Target sequence (P11229 whole entry, looked up): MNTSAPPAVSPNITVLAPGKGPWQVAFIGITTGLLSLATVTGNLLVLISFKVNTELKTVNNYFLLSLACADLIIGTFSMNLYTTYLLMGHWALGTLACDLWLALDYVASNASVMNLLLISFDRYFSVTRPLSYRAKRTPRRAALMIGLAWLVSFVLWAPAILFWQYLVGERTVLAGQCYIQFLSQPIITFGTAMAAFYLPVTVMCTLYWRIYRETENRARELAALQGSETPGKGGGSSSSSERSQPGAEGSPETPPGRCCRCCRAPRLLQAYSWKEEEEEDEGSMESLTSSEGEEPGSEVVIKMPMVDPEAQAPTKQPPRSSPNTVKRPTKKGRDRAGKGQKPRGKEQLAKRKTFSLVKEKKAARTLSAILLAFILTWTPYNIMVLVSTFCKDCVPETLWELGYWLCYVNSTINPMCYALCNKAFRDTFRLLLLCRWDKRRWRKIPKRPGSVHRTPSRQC
CHRM1 agonist – human M1 muscarinic receptor agonists, primary screen, Fluo-8 calcium fluorescence, CHO-K1 cells, HTS | CHO-K1 hM1, agonist mode; 0% DMSO, 100% acetylcholine EC100 | activation, % at 3 µM | Muscarinic acetylcholine receptor M1 (Homo sapiens), P11229 | hit rate 0.33% among 360,000;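 active = activation above the run's mean compound activation plus 3 SD, cut at about 16% in these data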;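 note: peak over basal fluorescence ratio within a 140 s kinetic read after compound addition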
CHO-K1 Ca ag – counter-screen for M1 agonists: effect in parental CHO-K1 cells; Fluo-8 calcium fluorescence; scaled to maximal ATP response, vehicle zero; activation, % at 3 µM; hit rate 0.48% among 360,000; in the data active = activation above about 15%;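 note: untransfected CHO-K1 host cells lacking M1 receptor as counterscreen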
M1 PAM parental – nonselective calcium activators in parental CHO-K1 cells, primary screen, counter-screen for M1 PAM project, cell-based, Fluo-8 calcium fluorescence, full deck, 1536-well; ATP EC20; 0% at ATP EC20, 100% at ATP max; activation, % at 3 µM; hit rate 0.02% among 360,000;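 active = activation above the run cutoff, the mean activation of all test compounds plus 3 SD, cut at about 40% in these data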;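 note: peak over basal fluorescence ratio in a 140 s read after ATP addition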
M1 PAM – human M1 muscarinic receptor positive allosteric modulators, primary screen, CHO-K1 cells, Fluo-8 calcium fluorescence, 1536-well. CHO-K1 hM1, ACh EC20; 0% = ACh EC20, 100% = maximal ACh. activation, % at 3 µM. hit rate 0.088% among 360,000. AID 588819, 2011; in the data active = activation above about 19%, passing the limit was not always enough
The depositor's hits bear a star; . = no result given; ! = not active in a repeat.

SMILES	CHO-K1 Ca antag	M1 antag	CHRM1 agonist	CHO-K1 Ca ag	M1 PAM parental	M1 PAM
CC1CCN(CCOc2ccc(OCc3ccccc3)cc2)CC1	-9	61*	-11	2	20	-25
Cc1ccc(OCC(=O)OCC(=O)Nc2sccc2C(N)=O)cc1C	33*	22	-2	13	-8	-13
CCOC(=O)N1CCC(N2CCCC(C(=O)c3cc(C)c(OC)c(C)c3)C2)CC1 (configuration not stated)	-5	78*	-11	0	6	-27
CCCNC(=O)Cn1c(=O)/c(=C/c2ccc(-c3ccc([N+](=O)[O-])cc3)o2)s/c1=C\C(=O)C(C)(C)C	31*	65*	74*	32*	1	-18
CC1=C(C(=O)OC2CCC(C)CC2)C(c2ccc(O)c([N+](=O)[O-])c2)NC(=O)N1 (configuration not stated)	-6	-14	-4	0	7	9
O=C(Nc1cccc(NC(=O)c2ccccc2Cl)c1)c1ccc(F)cc1	25*	-1	0	4	-30	3
CC1(c2nc3ccccc3[nH]2)c2ccccc2C(=O)N1Cc1ccccn1 (configuration not stated)	-19	.	.	0	-12	.
Cc1nn(-c2ccccc2)nc1C(=O)Nc1nnc(C(F)(F)F)s1	-7	-4	4	8	8	-1
CCOC(=O)N1CCN(C(=O)c2ccc3c(=O)n(CCc4ccccc4)c(=O)[nH]c3c2)CC1	-5	49*	-2	1	14	-19
CCc1ccc(OC(C)C(=O)Nc2ccc(S(=O)(=O)Nc3nccs3)cc2)cc1 (configuration not stated)	-8	4	17*	10	-1	4
Cc1cc(C(C)(C)C)ccc1OCCOCCN1CCCC1	0	33*	-9	1	-1	-25
COc1ccccc1NC1CCCCC1NS(=O)(=O)c1ccccc1 (configuration not stated)	-8	1	-3	2	-9	2
C#CCOCCOCCOCCNc1nc(N2CCN(C(=O)CCCCCCCCCCNC(=O)Cn3cc(CCCCCN)nn3)CC2)nc(N2CCN(C(=O)CCCCCCCCCCNC(=O)Cn3cc(CCCCCN)nn3)CC2)n1	-7	39*	-7	3	8	-35
CCOc1ccc(OCCC(=O)Nc2ccc(N3CCOCC3)cc2N2CCOCC2)cc1	2	-8	-2	0	7	9
CSc1ccc(OC2(C)CCN(Cc3ccc(C(C)C)cc3)C2)cc1 (configuration not stated)	-4	4	-9	1	12	-7
CC1(OC(=O)C2CCCC2)C(=O)C=C2C=C(c3ccsc3)N(C3CCCCC3)C=C2C1=O (configuration not stated)	6	10	-4	0	-6	-12
O=C(CN(Cc1ccc(F)cc1)C(=O)CNS(=O)(=O)c1ccc(Cl)cc1)NCC1CCCO1 (configuration not stated)	5	-19	-6	1	6	14
O=C1C=C(c2ccc(CO)cc2)C[C@@H](c2ccc(F)cc2)C1	-2	-5	-3	1	5	0
C[C@H](O)[C@@H]1C(=O)N2CCc3ccc(-c4ccccc4)cc3[C@@H]2C[C@@H]1N(C)C(=O)NC1CCCCC1	-13	42*	-9	0	15	-10
CCN(CC1CCCN(CCc2cccc(F)c2)C1)C(=O)c1ccc(CSC)o1 (configuration not stated)	2	61*	-7	1	0	-24
Cc1ccc(S(=O)(=O)N2CCNC(=O)CC2)cc1	-4	-5	-5	23*	7	10
COc1ccccc1C(=O)NC(=O)COC(=O)c1cc[n+]([O-])cc1	-1	1	2	1	-5	3
O=C(O)c1ccc(CN2C(=O)c3ccc(Oc4ccc([N+](=O)[O-])cc4)cc3C2=O)cc1	15	-11	-2	0	-13	10
O=C(Nc1ccc(Cl)cc1)N1CCC(c2nc(-c3cccs3)no2)CC1	-6	13	-9	6	3	-14
COc1cc(C=NN2CCCCC2)cc(OC)c1OC	0	5	25*	0	7	-8
SMILES	CHO-K1 Ca antag	M1 antag	CHRM1 agonist	CHO-K1 Ca ag	M1 PAM parental	M1 PAM
O=C1/C(=C/c2cccc(F)c2)Oc2cc(O)ccc21	-14	-1	7	15*	-7	-2
CSCCC(NC(=O)c1ccc(Cl)c([N+](=O)[O-])c1)C(=O)N1CCN(C/C=C/c2ccccc2)CC1 (configuration not stated)	-11	2	20*	0	5	-2
CCOC(=O)C1CCCN(C(=O)c2ccc(S(=O)(=O)N3CCCC3)cc2)C1 (configuration not stated)	-2	39*	-3	1	-3	-16
OCCCCNCc1ccc(OCc2ccccc2)cc1	-7	13	-8	1	5	-22
COc1cc(/C=C2/SC(=S)NC2=O)ccc1OS(=O)(=O)c1ccc(C)cc1	25*	12	0	11	-4	-10
COc1ccc(NC(=O)CN(C)C(=O)c2cc(-c3ccc(OC)cc3)nc3ccccc23)cc1	0	29*	-2	5	0	-10
COc1ccc(NC(=O)CSCC(=O)N2c3ccccc3CCc3ccccc32)cc1	4	-7	-10	19*	17	7
Cc1ccc(OCC(=O)Nc2cccc(S(=O)(=O)N3CCCC3)c2)cc1C	-6	3	-4	4	-1	-2
CN(C)S(=O)(=O)c1cccc(NC(=O)CCc2nc3cc(S(=O)(=O)N4CCOCC4)ccc3n2C)c1	7	-4	-8	0	-16	14
O=C(NCCc1ccccc1)C(=O)NC1CCCCC1	-15	-31	-3	0	-5	4
O=C(OCC(=O)N1CCN(C(=O)c2ccco2)CC1)c1ccccc1NCCO	-3	-12	-2	0	-19	13
CC(C)CC1Nc2ncnc(N3CCN(c4ccccn4)CC3)c2N(Cc2ccc(Br)cc2)C1=O (configuration not stated)	-21	40*!	-12	0	8	-25
CC(=O)N1CCN(C(=O)c2[nH]c(C(F)(F)F)nc2-c2ccccc2)CC1	-10	-24	-1	1	8	3
Clc1ccc(SCCOCCN2CCOCC2)cc1	9	23	-8	0	-9	-10
Cc1nc([N+](=O)[O-])c(SCC(N)=O)n1Cc1ccccc1	-10	3	-11	0	13	1
O=C(OCc1cn([C@H]2CN(CC3CCCCC3)[C@@H](c3ccccc3)C[C@@H]2O)nn1)c1ccccc1	-8	-4	-1	0	7	-1
